Compound activity from PubChem BioAssay.
In the library only some 9.4% were active in any assay of this set; here they are far more common.
FLuc counter – counter-screen for miR-21 project: firefly luciferase inhibitors or activators. purified FLuc, Km substrates, luminescence inhibition. Potency, µM (series often up to 57.5 µM), without a hit: at the highest dose activity change, negative = inhibition, usual class: inhibitors. hit rate 6.9% among 360,000;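 note: plate controls were vehicle for no effect and reference inhibitor for full effect; nearly all actives have a fitted effect of over 55% in size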
Target sequence (P08659 whole entry, looked up): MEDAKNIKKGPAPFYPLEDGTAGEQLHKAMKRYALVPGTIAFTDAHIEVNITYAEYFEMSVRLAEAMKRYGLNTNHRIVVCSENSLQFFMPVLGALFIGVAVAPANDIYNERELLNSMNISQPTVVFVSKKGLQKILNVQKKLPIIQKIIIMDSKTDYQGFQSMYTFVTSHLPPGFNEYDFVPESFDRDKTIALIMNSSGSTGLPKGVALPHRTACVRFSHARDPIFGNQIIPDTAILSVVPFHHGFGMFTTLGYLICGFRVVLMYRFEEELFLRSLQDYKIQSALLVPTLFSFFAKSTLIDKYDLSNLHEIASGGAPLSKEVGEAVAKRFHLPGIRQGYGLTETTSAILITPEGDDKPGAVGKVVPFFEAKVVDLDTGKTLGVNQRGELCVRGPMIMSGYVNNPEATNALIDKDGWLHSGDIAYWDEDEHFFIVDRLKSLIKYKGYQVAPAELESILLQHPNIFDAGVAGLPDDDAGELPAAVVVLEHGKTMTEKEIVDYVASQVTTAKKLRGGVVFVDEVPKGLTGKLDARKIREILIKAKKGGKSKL
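Purified P. pyralis luciferase (10nM final) with 10uM D-luciferin and 10uM ATP (Km levels) in 50mM Tris acetate pH 7.5, 10mM Mg acetate, 0.01% Tween-20, 0.05% BSA; qHTS 6-point titration, ~60 µM downward; luminescence read.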
SMN2 splice up – SMN2 splice variant enhancement | HEK293 SMN2-luciferase splicing reporter, luminescence, 30-36 h | hit rate 2.8% among 210,000 | Potency, µM (top dose mostly 46.1 µM), without a hit: at the top dose activity change, positive = activation, most hits filed as activators; note: % of control where 0% means no effect; nearly all actives have a fitted effect of over 55% in size
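qHTS luciferase splicing reporter: luminescence rises when SMN2 exon 7 is included in transfected HEK293 cells. Compound exposure lasted 30-36 h at 37C, with 4.5 mM final sodium butyrate as control, followed by a ONE-Glo read.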
ELG1 genotoxic – induces genotoxicity in HEK293T cells with luciferase-tagged ELG1; HEK293T ELG1-luciferase reporter, luminescence, 16 h; hit rate 1.3% among 330,000; Potency, µM (titrated, usually from 46 µM), for inactives: at the highest dose activity change, positive = activation, hits mostly activators; note: % of control where 0% means no effect; nearly all actives have a fitted effect of over 60% in size
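Cells (2,000/well) expressing the ELG1-luciferase fusion are dosed by pin tool and kept 16 hr at 37 °C, 5% CO2. Signal comes from ONE-Glo luciferase reagent after 30 min at room temperature.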
NPC1 prom act – NPC1 promoter activation. Huh7 NPC1 promoter luciferase reporter, 24 h. AID 485313. Potency, µM (titrated, usually from 9.22 µM), for the others: at the highest dose activation, usual class: activators. hit rate 2.4% among 320,000; note: % of control where 0% means no effect; nearly all actives have a fitted effect of over 60% in size
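In 1536-well qHTS, Huh7 cells harboring an NPC1 promoter–luciferase construct received compound for 24 h; activation was quantified by luminescence following luciferase reagent addition.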
Rab9 prom act – Rab9 promoter activation | Potency, µM (series often up to 9.22 µM), inactives show top-dose activation, negative = inhibition, usual class: activators | AID 485297 | Huh7 Rab9 promoter-luciferase reporter, luminescence, 24 h | hit rate 2.8% among 320,000; note: % of control where 0% means no effect; nearly all actives have a fitted effect of over 60% in size
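Promoter activation is measured as luciferase luminescence in Huh7 cells stably transfected with a Rab9 promoter–luciferase construct, following 24 h compound exposure at 37 °C and 10 min reagent incubation at ambient temperature.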
ELG1 DNA repair – ELG1-dependent DNA repair inhibition | HEK293T ELG1-luciferase reporter, luminescence, 16 h; DNA damage induced by 5-fluorouridine | Potency, µM (highest dose often 46.1 µM), without a hit: top-dose activity change, negative = inhibition, usual class: inhibitors | hit rate 2.3% among 330,000; note: % is set by controls: 0 for no effect and ±100 for the full control effect; nearly all actives have a fitted effect of over 55% in size
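5-Fluorouridine DNA damage + compound/DMSO, 2,000 cells/well, 16 h, 37 °C/5% CO2. ONE-Glo, 30 min RT, luminescence. Readout = decrease in reporter signal.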
Starred values were filed as active, the others as inactive; ? = inconclusive; · = not tested or not shown; [ ] = another dose, or the depositor's remark. Calls come from the whole dose curve; as a rule, active = well fitted curve in the direction sought with a large enough effect; inconclusive = small, poorly fitted or top-dose-only effect, or another doubt; inactive = no such curve, though single readings can be large; an effect the other way counts as inactive or inconclusive. Potency is the fitted concentration of half-maximal effect.

SMILES | FLuc counter | SMN2 splice up | ELG1 genotoxic | NPC1 prom act | Rab9 prom act | ELG1 DNA repair
CC1=C(C(=O)Nc2ccc(C)c(C)c2)C2(CCCCCC2)OC1=O | 2.5% | · | · | · | · | ·
O=C(O)c1ccc(C2Nc3ccccc3-c3nnc(SCc4ccc(Cl)cc4)nc3O2)cc1 (centres undefined) | ? | -7.7% | · | · | · | ·
COc1ccc(OC)c(NC(=O)CCn2c(=S)[nH]c3ccccc3c2=O)c1 | 1.2% | · | 0.5% | -4.4% | -1.0% | 9.8%
O=C(N/N=C/c1ccc(N2CCOCC2)cc1)c1ccncc1 | ? | · | -0.2% | 1.7% | -7.3% | 13.4%
CC(C)Cn1c(/C=C/c2ccccc2)nc2ccccc21 | 4.78µM* | · | 3.6% | ? | 2.82µM* | ?
COc1ccc(Nc2cc(C(=O)NCCCN3CCOCC3)c3ccccc3n2)cc1OC | 16.9µM* | 3.0% | -3.2% | 4.1% | 0.5% | ?
COc1ccccc1C(=O)NC(=O)COC(=O)C1CCC1 | 8.49µM* | · | -3.9% | -2.8% | 0.4% | 5.0%
Cc1cc(C)cc(NC(=O)C2CCN(c3nc4ccccc4nc3C(F)(F)F)CC2)c1 | -1.1% | · | · | · | · | ·
CCOc1ccccc1NC(=O)Nc1ccc2c(c1)CCC2 | 6.75µM* | · | ? | ? | ? | ?
CCOc1nc(-c2ccccc2)ccc1-c1noc(-c2cccs2)n1 | ? | 1.3% | -1.0% | 8.9% | 5.6% | 12.4%
COc1ccc(/C=C/C(=O)Nc2ccc3nc4c(c(Nc5ccc(OC)c(OC)c5)c3c2)CCCC4)cc1 | -5.5% | -80.6% | · | · | · | ·
O=C(NN=C1CCCCC1)Nc1ccccc1Cl | 19µM* | · | -1.6% | 2.2% | -5.4% | -1.7%
Cc1cccc(-n2ncc(C(=O)NCc3ccccn3)c2C2CCN(C(=O)OC(C)(C)C)CC2)c1 | -1.7% | · | · | · | · | ·
COc1ccc(-c2nc3sc(CCNC(=O)c4cc(Cl)ccc4OC)c(C)n3n2)cc1 | 7.57µM* | · | · | · | · | ·
NC(=O)c1ccc(N2CCN(c3ccccc3O)CC2)c([N+](=O)[O-])c1 | -2.7% | -26.8% | -15.4% | -3.6% | -4.5% | 16.4µM*
Cc1ccc(NC(=O)c2cc(NC(=O)c3ccco3)ccc2N2CCOCC2)cc1Cl | 4.6% | -4.4% | 8.5% | -9.7% | -0.3% | 16.4µM*
CC1=C(c2ccc(C(C)C)cc2)S(=O)(=O)NC1=NCCCN1CCN(c2ccccc2F)CC1 | 1.5% | · | · | · | · | ·
O=C(O)c1ccc(N/N=C/C=C/c2ccccc2)cc1 | 0.601µM* | · | ? | 0.316µM* | 0.251µM* | ?
O=C(CCc1nc2ccccc2[nH]c1=O)OCc1ccc(S(=O)(=O)N2CCOCC2)cc1 | 1.6% | 0.1% | 1.4% | -2.2% | 3.2% | -0.5%
Cc1ccc(CSc2nc3cccnc3n2Cc2nc(-c3ccccc3F)oc2C)cc1 | 5.36µM* | · | · | · | · | ·
COc1cc(/C=N/NC(=O)c2cc3ccccc3[nH]2)ccc1O | 16.9µM* | · | -10.8% | 1.8% | 7.1% | -5.4%
CC(=O)c1ccc(NC(=O)N2CCN(c3cccc(Cl)c3)CC2)cc1 | 3.0% | -0.9% | -6.7% | -0.2% | -5.6% | ?
COc1ccc(NC(=O)Cn2c(=O)n(-c3ccc(OC)cc3)c(=O)c3sc4ccccc4c32)cc1 | -1.4% | ? | · | · | · | ·
O=C(CSc1ncc(-c2ccccc2)[nH]1)Nc1cccc(O)c1 | ? | 0.1% | 9.1% | 16.9% | 12.7% | 16.4µM*
COc1cc(/C=C2\SC(=O)N(c3ccc(Cl)cc3)C2=O)cc([N+](=O)[O-])c1O | -5.8% | -12.9% | -5.9% | -9.5% | -3.4% | -18.0%
SMILES | FLuc counter | SMN2 splice up | ELG1 genotoxic | NPC1 prom act | Rab9 prom act | ELG1 DNA repair
CCc1ccc(OCC(=O)Nc2ccc3c(c2)c2ccccc2n3CC)cc1 | 6.7% | -14.3% | · | · | · | ·
COc1cc(Cl)ccc1OCc1cc(C(=O)N(C)Cc2nnc(C)o2)no1 | ? | · | ? | 28.9% | 26.5% | ?
CC1CCc2c(sc3ncnc(NS(=O)(=O)c4cccs4)c23)C1 (centres undefined) | 15.1µM* | 5.1% | -0.1% | -2.9% | 1.6% | -2.8%
Cc1ccc(S(=O)(=O)N2CCN(S(=O)(=O)N3CCC(C)CC3)CC2)c(C)c1 | -0.6% | · | -1.4% | 1.7% | 0.2% | -1.3%
CCOC(=O)/C(C#N)=C\c1c(OCC)n(CC)c2ccccc12 | 3.0% | -14.6% | -4.9% | 1.1% | 0.6% | ?
COc1ccc(OC)c(CCNC(=O)CCCn2c(=O)c3cccn3c3ccccc32)c1 | 4.8% | · | · | · | · | ·
O=[N+]([O-])c1ccc2[nH]c(O)c(N=Nc3ccc(F)cc3)c2c1 | 0.2% | · | 0.4% | 11.2% | -1.7% | -26.3%
CCN1C(=O)c2ccc(C(=O)NCc3ccccc3)cc2C1=O | -3.1% | -0.6% | 0.6% | 6.4% | 1.6% | 1.9%
CCOc1ccc(C(=O)Nc2cc(-c3ccccc3)no2)cc1 | 1.51µM* | ? | · | · | · | ·
Brc1ccc(-c2nc(-c3ccncc3)no2)cc1 | 2.39µM* | · | ? | 2.24µM* | 3.16µM* | ?
Cc1ccc(-c2cc(C(=O)NC(C)c3ccccc3)c3ccccc3n2)cc1C (centres undefined) | -14.2% | · | · | · | · | ·
Cn1c(O)c(N=NC(=O)c2ccccc2O)c2ccccc21 | 3.01µM* | · | 7.3µM* | 3.55µM* | ? | ?
CCOC(=O)CNC(=O)CSc1nc(-c2ccc(OC)cc2)ns1 | 12µM* | 6.1% | -0.1% | 5.1% | 17.0% | 12.9%
CN1CCC2(CC1)CCN(C(=O)c1cccc(F)c1)CC2 | · | 2.1% | · | · | · | ·
COc1cccc(Nc2nc(-c3ccccc3)nc3ccccc23)c1 | -14.4% | · | -8.7% | -4.7% | -0.5%[1.84 µM] | ?
CNC(=O)/C(C#N)=C/c1c(N(Cc2ccccc2)Cc2ccccc2)nc2ccccn2c1=O | -1.1% | -2.7% | -7.0% | -0.4% | -8.5% | 18.4µM*
CCn1c(-c2cc(-c3ccccc3OC)nc3ccccc23)n[nH]c1=S | 0.9% | 19.8% | -8.3% | -1.2% | -0.3% | 16.4µM*
COc1ccc(NC(=O)c2ccc3c(c2)OCO3)cc1Cl | 1.9µM* | 14.1µM* | ? | 0.891µM* | 1.41µM* | ?
CC(C)OC(=O)c1ccc(Cn2nnc3sc4c(c3c2=O)CCCC4)cc1 | -8.1% | -4.2% | · | · | · | ·
CCN1CCN(c2ccc(NC(=O)c3ccco3)cc2Cl)CC1 | 16.9µM* | · | ? | ? | ? | ?
CCN(CC)C(=O)c1ccc(Nc2nnc(-c3ccc(O)cc3)c3ccccc23)cc1 | -12.6% | · | -0.8% | -6.4% | -0.9% | 16.4µM*
O=C(c1ccco1)N1CCN(C(c2cccs2)c2nnnn2C2CCCC2)CC1 (centres undefined) | 4.6% | 2.3% | 2.3% | -1.4% | -3.5% | 2.7%
